Experimental data as given in PubChem BioAssay AID2014 (Sanford-Burnham Center for Chemical Genomics, 2009).
In all, about 290,000 compounds went through this assay and about 3,000 (1%) were called active. The rule behind the calls is not given here. The sample as a whole holds a higher share of actives than the screen did.

Biological target: Polyadenylate-binding protein 1 (Homo sapiens) (UniProt P11940)
Assay: blockers of PABP interaction with poly(A) – biochemical, fluorescence polarization, uHTS, primary screen (AID 2014);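 note: calls also rest on retests at 20 µM and on dose response follow-up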
Conditions: PABP-poly(A) RNA binding, stronger effect = higher value

Sequence of Polyadenylate-binding protein 1 (Homo sapiens) (P11940 whole entry, looked up): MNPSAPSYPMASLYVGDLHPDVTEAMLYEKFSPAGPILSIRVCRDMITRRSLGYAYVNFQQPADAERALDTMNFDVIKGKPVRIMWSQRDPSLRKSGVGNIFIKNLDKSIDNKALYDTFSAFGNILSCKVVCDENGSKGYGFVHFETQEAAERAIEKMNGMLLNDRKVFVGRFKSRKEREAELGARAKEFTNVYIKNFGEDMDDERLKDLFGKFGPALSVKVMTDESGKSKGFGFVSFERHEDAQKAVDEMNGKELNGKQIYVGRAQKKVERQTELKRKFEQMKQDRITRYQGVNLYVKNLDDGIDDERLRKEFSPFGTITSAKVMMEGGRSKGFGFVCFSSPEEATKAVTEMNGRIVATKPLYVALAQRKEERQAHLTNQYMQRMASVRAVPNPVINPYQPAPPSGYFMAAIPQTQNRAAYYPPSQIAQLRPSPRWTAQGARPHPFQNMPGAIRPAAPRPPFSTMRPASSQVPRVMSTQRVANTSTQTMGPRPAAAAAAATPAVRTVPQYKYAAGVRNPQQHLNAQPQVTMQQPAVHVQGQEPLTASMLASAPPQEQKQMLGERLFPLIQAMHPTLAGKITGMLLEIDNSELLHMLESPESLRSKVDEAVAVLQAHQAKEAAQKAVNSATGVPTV

SMILES | inhibition (at 35 µM) | inhibition (confirmation repeats, at 20 µM) [%]
CCc1ccc(CNC(=O)C2CCN(c3nnc(C)c4c(C)n(-c5ccc(C)cc5)nc34)CC2)cc1 | -22.4% (inactive) | –
CC1(C)CC(=O)C=C(Nc2ccccc2)C1 | 2.3% (inactive) | –
O=C(NCc1cccc(CNC(=O)Nc2cccc(O)c2)c1)Nc1cccc(O)c1 | 3.3% (inactive) | –
C=CCNC(=S)/N=c1/ccccn1Cc1ccccc1 | 12.9% (inactive) | –
Cc1ccc(Cn2c(C)nc3c(c2=O)c2nc4ccccc4nc2n3Cc2ccco2)cc1 | 17.9% (inactive) | –
COc1cc(C(=O)Nn2c(CC(C)C)nc3ccccc3c2=O)cc(OC)c1OC | 1.2% (inactive) | –
CC(=O)N1CCSc2ccc(S(=O)(=O)N3CCC(C)CC3)cc21 | 0% (inactive) | –
Cc1cc(/C=N/Nc2ccc([N+](=O)[O-])cn2)c(C)n1-c1cccc(C(=O)O)c1 | 50.3% (active) | –
O=C(CN1CCCC1)N1CCN(c2ccccc2)CC1 | 0.4% (inactive) | –
CC1CCN(C(=O)c2ccc3c(=O)n4c(nc3c2)CCCCC4)CC1 | 3.8% (inactive) | –
CC1(C(=O)NCCc2c[nH]c3ccccc23)C=CC2(CCCCC2)N1C(=O)c1ccccc1 (stereo not drawn) | 4.3% (inactive) | –
COc1ccc(C2NC(=O)c3ccccc3N2)cc1 (stereo not drawn) | 15.7% (inactive) | –
O=C(CN1C2=NCCN2c2ccccc21)c1cccs1 | 88.7% (active) | 105
COc1ccc(C(=O)NCCNc2ccc([N+](=O)[O-])cn2)cc1 | -2.9% (inactive) | –
COc1ccc(NC(=O)c2cccc3c2C(=O)N(CC2CCCO2)C3)cc1OC (stereo not drawn) | -2% (inactive) | –
CCCc1ccc(OCCNC(=O)c2ccccc2Br)cc1 | 1.2% (inactive) | –
CCOc1ccc(-n2cnnn2)cc1S(=O)(=O)N1CCC(C)CC1C (stereo not drawn) | 74.4% (active) | 87.6
CSc1nnc(SCc2nc3sc(C(=O)O)c(C)c3c(=O)[nH]2)s1 | 52.9% (active) | –
COC(=O)Cc1ccc(NC(=S)NCc2ccc(Cl)cc2)cc1 | 1.5% (inactive) | –
Cc1cccc(NC(=O)c2sc3nc(N4CCOCC4)c4c(c3c2N)CCCC4)c1 | 4.1% (inactive) | –
COC(=O)/C=C\C(=O)Nc1cccc([N+](=O)[O-])c1 | 9.4% (inactive) | –
COCCN1C=C2C(=O)C(C)(OC(=O)C3CCCC3)C(=O)C=C2C=C1c1ccsc1 (stereo not drawn) | 61% (active) | –
Cc1c(NC(=O)c2c([N+](=O)[O-])cnn2C)c(=O)n(-c2ccccc2)n1C | -1.3% (inactive) | –
CC(C)Cc1nnc(NC(=O)CCc2ccccc2)s1 | -7.4% (inactive) | –
O=C(N/C(=C\c1ccc([N+](=O)[O-])cc1)C(=O)N1CCCCC1)c1ccco1 | 4.9% (inactive) | –

SMILES | inhibition (at 35 µM) | inhibition (confirmation repeats, at 20 µM) [%]
Cc1ccc(-c2csc(N(Cc3ccco3)C(=O)c3cccs3)n2)cc1 | -9.4% (inactive) | –
O=C(NCC(=O)N1CCN(c2ncc(C(F)(F)F)cc2Cl)CC1)c1ccc(Br)o1 | 3.4% (inactive) | –
O=C(NC(=S)Nc1ncccn1)c1ccccc1Br | 2.7% (inactive) | –
CC(C)(C)NC(=O)CSc1nnc(NC(=O)CCc2ccccc2)s1 | -1.7% (inactive) | –
Cc1ccc2[nH]c3c(c2c1)CN(C(=O)CN1CCN(c2ccccc2)CC1)CC3 | 90.5% (active) | –
Cn1c(N)cc(-c2ccc(F)cc2)c(C#N)c1=O | 59.1% (active) | 69.9
CCOCCc1nn2c(=O)cc(CSCC(=O)Nc3cccc(C)c3C)nc2s1 | 8.3% (inactive) | –
COc1ccc(-c2nn(-c3ccccc3)cc2/C=C2/SC(=S)N(CCCC(=O)O)C2=O)c(C)c1 | 4.8% (inactive) | –
COc1ccc(NC(=O)C(CC(C)C)NC(=O)C2CCC(C)CC2)cc1 (stereo not drawn) | -2.9% (inactive) | –
CCOC(OCC)c1ccc(/C=C\c2nccc(N)n2)cc1 | -16.6% (inactive) | –
O=C(COc1ccc(/C=N/NC(=O)c2ccc(O)cc2)cc1)Nc1ccc([N+](=O)[O-])cc1 | 94.5% (active) | 77.2
COc1ccc(S(=O)(=O)c2c[nH]c(=S)[nH]c2=O)cc1Cl | 26% (inactive) | –
Cc1cccc(C(=O)N2CCCC(Nc3ccc(C(C)C)cc3)C2)n1 (stereo not drawn) | 6.3% (inactive) | –
O=C(O)c1ccc2c(=O)n3c(nc2c1)/C(=C/c1ccc(OC(F)F)cc1OC(F)F)CC3 | 5.3% (inactive) | –
Clc1ccccc1CSc1nnc(-c2ccco2)c(-c2ccco2)n1 | 82.6% (active) | 87.4
Cc1ccc(N2CCN(C(=O)c3cccs3)CC2)c(C)c1 | 3.2% (inactive) | –
Cc1nc(SCC(=O)NC2CCCC2)[nH]c(=O)c1C | 3.8% (inactive) | –
COc1ccc(C(=O)Nc2ccc(C3(C#N)CCCC3)cc2)cc1OC | -5.5% (inactive) | –
COC(=O)CCCC1=CC2=C(c3ccccc3)C(=O)C(C)(OC(=O)C3CCCC3)C(=O)C2=CN1c1ccc(OC)cc1 (stereo not drawn) | 12.6% (inactive) | –
CCOC(=O)N1CC=C2C(C#N)=C(N)C(C#N)(C#N)[C@H](c3cccs3)[C@H]2C1 | 82.2% (active) | –
O=C(CCN1C(=O)[C@@H]2Cc3ccccc3CN2C1=O)NCCc1ccccc1 | 58.8% (active) | –
COc1ccc(N2CCN(C(=S)Nc3ccc(S(N)(=O)=O)cc3)CC2)cc1 | -0.4% (inactive) | –
O=C(CSc1ncccn1)N1CCCC1 | 9.6% (inactive) | –
Cc1ccc(-n2ncc3c2CCCC3NC(=O)c2cnccn2)cc1C (stereo not drawn) | 5.7% (inactive) | –
COc1ccc(-c2oc3ncnc(NCCCO)c3c2-c2ccc(OC)cc2)cc1 | 7.6% (inactive) | –

SMILES | inhibition (at 35 µM) | inhibition (confirmation repeats, at 20 µM) [%]
O=C(O)C(c1ccccc1)N1C(=O)/C(=C\c2ccc(-c3cccc(Cl)c3)o2)SC1=S (stereo not drawn) | 76% (active) | 126
COCCn1c(N)c(N(Cc2ccccc2)C(=O)C2CCCCC2)c(=O)[nH]c1=O | 4.9% (inactive) | –
Cc1ccc(C(=O)NC2CCN(C(=O)Nc3ccccc3Cl)CC2)cc1 | 8.2% (inactive) | –
Cc1cccn2c(=O)c3cc(C(=O)NCC4CCCO4)c(=N)n(Cc4ccc(F)cc4)c3nc12 (stereo not drawn) | -1% (inactive) | –
COc1ccc(Cc2nc3ccc(C(=O)NCC4CCOCC4)cc3o2)cc1OC | 11.1% (inactive) | –
CCOC(=O)C1(Cc2ccccc2C)CCCN(C(=O)CCc2c(C)noc2C)C1 (stereo not drawn) | 2.2% (inactive) | –
c1ccc(CCC2=NCCn3cccc32)cc1 | 67.5% (active) | –
O=C(Cc1ccccc1)n1nc(-c2ccccc2)nc1NCc1ccco1 | -0.2% (inactive) | –
O=C(N/N=C/c1cc(Cl)cc([N+](=O)[O-])c1O)C(O)(c1ccccc1)c1ccccc1 | 30.5% (inactive) | –
Cc1ccc2cc(C)c(N3CCN(c4ccc(F)cc4)CC3)nc2c1 | -13.2% (inactive) | –
Nc1ccc(C(=O)NCc2ccccc2)cc1 | 3.4% (inactive) | –
O=C(CCN1CCCO1)N1CCCC(N2CCN(c3cccc(C(F)(F)F)c3)CC2)C1 (stereo not drawn) | -17.5% (inactive) | –
C=CCn1c(=S)[nH]c2scc(-c3ccco3)c2c1=O | 69.3% (active) | –
CC(Cc1ccccc1)C(=O)N(C)Cc1ccccc1 (stereo not drawn) | 2% (inactive) | –
CCc1nc2cccnc2n1-c1ccc(C(=O)O)cc1 | 73.7% (active) | 87.5
O=C(NNS(=O)(=O)c1ccc(Cl)cc1)C1CCN(Cc2ccccc2)CC1 | -4% (inactive) | –
COc1cc(/C=N\Nc2ccc([N+](=O)[O-])cn2)ccc1OCC(=O)O | 13.3% (inactive) | –
Cc1c(-c2ccccc2)cn2c1-c1ccc(C)n1CC2 | 88.3% (active) | –
CC1=C(C(=O)OCC2CCCCC2)C(c2ccc(F)cc2)NC(=O)N1 (stereo not drawn) | 0.3% (inactive) | –
CN1C(=O)/C(=C/c2ccco2)SC1=Nc1cccc(C(=O)O)c1 | -1.6% (active) | 78.4
Cc1cccc(N=C2NC(=O)/C(=C/c3cn(C)c4ccccc34)S2)c1 | -3.5% (inactive) | –
Cc1cc(=O)n2[nH]c(-c3cccc(Cl)c3)cc2n1 | 1.6% (inactive) | –
O=C(CCCN1C(=O)/C(=C\c2ccco2)SC1=S)Nc1cccc2ccccc12 | 4.3% (inactive) | -3.6
O=C(c1cc(=O)c2ccccc2o1)N1CCN(c2ccccc2)CC1 | 4.7% (inactive) | –
CCn1c(=O)c2ccccc2n(CC(=O)N2CCCc3ccccc32)c1=O | -1.4% (inactive) | –

SMILES | inhibition (at 35 µM) | inhibition (confirmation repeats, at 20 µM) [%]
O=C(CCN1C(=O)[C@@H]2Cc3ccccc3CN2C1=O)NCc1ccccc1 | 1.7% (inactive) | –
CCOC(=O)/C=c1\s/c(=C\c2ccccc2OC)c(=O)n1CC(=O)N1CCOCC1 | 7.9% (inactive) | –
CC1CCCN(CCCNC(=O)CN2C(=O)COc3ccc(S(=O)(=O)N4CCOCC4)cc32)C1 (stereo not drawn) | 2.3% (inactive) | –
CNc1nc(-c2ccccc2)cc(-c2ccccc2)n1 | 4.7% (inactive) | –
COc1ccccc1CNS(=O)(=O)CC12CCC(CC1=O)C2(C)C (stereo not drawn) | 3.9% (inactive) | –
Cc1cc(NC(=O)CN2CCCC(C)C2)n(-c2nc3ccccc3s2)n1 (stereo not drawn) | 5.3% (inactive) | –
CCOCc1nnc(NC(=O)CCS(=O)(=O)Cc2ccccc2)s1 | -0.4% (inactive) | –
Cc1ccc(/C=C/C(=O)Nc2ccc([N+](=O)[O-])c(NC(=O)/C=C/c3ccc(C)o3)c2)o1 | 0% (active) | 119
COc1ccc(C(=O)CSc2nnc(COc3ccccc3)n2Cc2ccco2)cc1 | -8.1% (inactive) | –
COc1ccc(C(=O)NCCSc2ccccc2C)cc1 | 1.1% (inactive) | –
Cc1ccc(CN2CCCOCCS2(=O)=O)cc1 | 5.7% (inactive) | –
COc1ccc(C(C)=O)cc1CSc1nc2nc(C)cc(C)n2n1 | -7.3% (inactive) | –
Cn1c(=O)n(C)c2cc(C(=O)Nc3ccc4c(c3)OCO4)ccc21 | 9.8% (inactive) | –
CN1CCc2nc(SC(C(=O)O)c3ccccc3)c(C#N)c(-c3cccs3)c2C1 (stereo not drawn) | 68.1% (active) | –
Cc1cc(C(=O)NCCc2ccc(Cl)cc2)c(C)o1 | 0% (inactive) | –
COc1ccc(C(=O)Nc2ccnn2C2CCN(Cc3ccncc3)CC2)cc1 | -4.2% (inactive) | –
COc1ccc(C(O)(C2CCCCC2)C(CN2CCCC2)c2ccccc2)cc1 (stereo not drawn) | 12.9% (inactive) | –
O=C(NCCCNCc1ccccc1)c1ccc(/C=N/O)nc1 | -3.1% (inactive) | –
O=C(CCS(=O)(=O)c1ccc(Br)cc1)NCCc1ccc(Cl)cc1 | 19.8% (inactive) | 10.6
O=C1CN(C(=O)c2cc(F)cc(F)c2)c2ccccc2N1 | -2.2% (inactive) | –
CCc1ccc(Nc2ncc3c(n2)CC(c2ccco2)CC3=O)cc1 (stereo not drawn) | 6.2% (inactive) | –
COCc1cc(=O)n2[nH]c(C)c(-c3ccccc3)c2n1 | 8.4% (inactive) | –
